High-throughput results from PubChem BioAssay.
An excerpt weighted towards active compounds, which were near 1.1% of everything screened.
MOR-DOR ag: OPRM1-OPRD1 heterodimerization agonism | AID 504326 | cells, luminescence | activation, % at 9.3 µM | 340,000 tested, 0.3% active; in the data active = activation above about 18%;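 also: 0% = vehicle-treated cells and 100% = reference agonist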
OPRM1-OPRD1 inv: inverse agonists of human mu-delta opioid receptor heterodimerization; 340,000 tested, 0.21% active; AID 504357; inhibition, % at 9.3 µM; cell-based MOR-DOR heterodimer luminescence, inverse agonism; in the data active = inhibition above about 22%, passing the limit was not always enough;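 also: 0% = cells with DMSO and 100% = wells without cells with DMSO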
HTR5A inv ag: inverse agonist of human HTR5A in OPRM1-OPRD1 counter-screen. inhibition, % at 9.3 µM. HTR5A cell line, luminescence, inverse agonism. 340,000 tested, 0.083% active; in the data active = inhibition mostly above about 23%, no sharp cut-off; inactive = mostly below about 18%;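 also: 0% = cells with DMSO and 100% = no-cell wells with DMSO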
Target sequence (P47898 whole entry, looked up): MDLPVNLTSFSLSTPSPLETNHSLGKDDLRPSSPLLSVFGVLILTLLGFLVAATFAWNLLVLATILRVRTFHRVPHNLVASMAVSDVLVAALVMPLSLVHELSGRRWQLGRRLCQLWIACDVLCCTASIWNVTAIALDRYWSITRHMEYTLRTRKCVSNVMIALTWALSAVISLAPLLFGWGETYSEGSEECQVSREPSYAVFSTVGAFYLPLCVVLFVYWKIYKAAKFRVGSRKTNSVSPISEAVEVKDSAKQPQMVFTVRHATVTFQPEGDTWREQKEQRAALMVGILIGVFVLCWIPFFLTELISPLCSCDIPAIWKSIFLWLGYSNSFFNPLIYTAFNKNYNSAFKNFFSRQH
HTR5A ag ctr: HTR5A agonism, opioid heterodimer counter-screen. P47898. HTR5A agonist assay, luminescence, cell-based. activation, % at 9.3 µM. 340,000 tested, 0.61% active. AID 504692; in the data active = activation mostly above about 9.5%, no sharp cut-off; inactive = mostly below about 7.6%;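 also: 0% = cells with vehicle only and 100% = reference agonist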
OPRM1-D1 inv cf: OPRM1-OPRD1 heterodimer inverse agonism, confirmation; shares compounds with OPRM1-OPRD1 inv; cells expressing OPRM1/OPRD1 heterodimer, luminescence; inhibition, % at 9.3 µM; 580 tested, 20% active; in the data active = inhibition above about 32%;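 also: 0% = cells with DMSO and 100% = wells lacking cells with DMSO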
HTR5A inv ctr2: HTR5A inverse agonism, opioid heterodimer counter-screen; shares compounds with OPRM1-OPRD1 inv; HTR5A-expressing cells, luminescence; inhibition, % at 9.3 µM; 580 tested, under 10 active; AID 504914; call rule not given here;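 also: 0% = cells with DMSO and 100% = no-cell wells with DMSO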
* hit, by the source's call; i = inactive; · = no result shown.

SMILES	MOR-DOR ag	OPRM1-OPRD1 inv	HTR5A inv ag	HTR5A ag ctr	OPRM1-D1 inv cf	HTR5A inv ctr2
Oc1ccc(-c2[nH]ncc2-c2ccc(Cl)cc2)c(O)c1	-1.1	5.8	-11.1	3.6	·	·
COC(=O)c1ccccc1NC(=O)Cn1nnc(-c2ccc3c(c2)OCO3)n1	-2.0	8.3	-1.9	0.7	·	·
CCCCOC(=O)CSc1nc(N)c(C#N)c(-c2ccc(OC)cc2)c1C#N	5.8	-33.0	15.6	3.2	·	·
O=C(COc1cccc(Oc2ccccc2)c1)Nc1ncccn1	-2.5	12.4	-28.4	11.7	·	·
O=C(c1ccc2c(=O)n(Cc3ccc(Cl)cc3)c(=S)[nH]c2c1)N1CCCC1	4.7	-25.3	-38.7	-2.0	·	·
Cc1ccc(N2C(=O)c3ccccc3C2=O)nc1	-3.3	15.6	3.2	-0.8	·	·
O=S(=O)(NNc1cccc(Cl)n1)c1ccc(Cl)cc1	-19.6	79.7*	14.3	-5.6	49.8*	6.3
O=c1[nH]c(-c2ccccn2)nc2sc(-c3ccccc3)cc12	-6.4	33.0*	-6.1	2.1	6.1	1.8
Cc1ccc(C(=O)Nc2ccc(N3CCN(C(=O)c4ccco4)CC3)cc2)c(Cl)c1	2.0	-14.2	-4.1	5.4	·	·
Cc1ccc(C(=O)COC(=O)CN2C(=O)C3CC=CCC3C2=O)cc1[N+](=O)[O-] (configuration not stated)	-9.2	49.9*	1.2	-3.5	47.7*	19.7
OC(c1cc(-c2ccc(Cl)cc2)nc2ccccc12)C1CCCCN1 (configuration not stated)	6.2	-27.6	6.8	-1.9	·	·
CCc1ccc(C(=O)NNc2ccc(Cl)cc2)cc1	-8.0	39.4*	6.2	-6.7	14.2	1.0
C=CCn1c(SCc2ccc(C(=O)NCCO)cc2)nc2sc(C)c(C)c2c1=O	0.3	-1.6	2.5	2.1	·	·
COc1ccccc1OCCCN1C(=O)C(=O)c2cccc(C)c21	-7.7	40.7*	13.1	-4.8	56.1*	3.1
CC(=O)c1ccc(NC(=O)CCC(=O)OCC(=O)c2cccc([N+](=O)[O-])c2)cc1	-7.4	60.9*	10.2	-5.5	50.6*	14.4
COC(=O)[C@]1(C)N[C@H](CN(C)S(=O)(=O)c2ccc(C)cc2)[C@@H]2C(=O)N(C)C(=O)[C@@H]21	-0.9	4.0	-7.2	1.9	·	·
COc1ccccc1NC(=O)COC(=O)CN1C(=O)C(=O)c2ccccc21	-8.0	56.5*	9.8	0.9	8.4	5.6
O=C(Nc1ccc(Cl)cc1)C(Cl)C(=O)c1ccccc1 (configuration not stated)	-6.9	36.5*	7.6	-2.8	-384.8	-3.1
COc1ccc(CN2CCc3c([nH]c4ccccc34)C2)cc1Br	2.4	-11.9	-2.6	0.7	·	·
COC(=O)c1cccc(NC(=O)CCSc2ccc(Cl)cc2)c1C	-3.0	14.8	-4.0	1.6	·	·
CCOC(=O)C(=O)NNc1ccc(C)cc1	-6.0	31.1*	-2.1	0.6	-1.3	19.4
CCCCC(=O)Nc1nnn(CCC)n1	-0.4	2.1	-15.5	6.5	·	·
Cc1ccc(Cl)c2c1NC(=O)C2=O	-18.7	85.9*	22.5	-4.4	74.3*	9.1
O=C1N(Cc2ccccc2)CC2(Br)COCOC12O (configuration not stated)	-8.7	44.9*	19.0	-4.9	-20.8	-1.3
O=S1(=O)NC2CCCCCN2c2ccc(F)cc21 (configuration not stated)	-2.2	12.1	-11.0	3.0	·	·
SMILES	MOR-DOR ag	OPRM1-OPRD1 inv	HTR5A inv ag	HTR5A ag ctr	OPRM1-D1 inv cf	HTR5A inv ctr2
[O-]/[N+](=C\c1ccccc1)[C@@H]1CCCC[C@@H]1/[N+]([O-])=C/c1ccccc1	-8.9	37.0*	3.3	4.4	18.4	4.4
CC(=O)Nc1cccc(C(=O)OCC(=O)c2ccc(S(=O)(=O)N3CCCCC3)cc2)c1	-8.6	47.3*	17.8	-7.1	48.8*	14.9
CCN(CC)CC(C)(C)C(=O)/C=C/c1ccc(/C=C/C(=O)C(C)(C)CN(CC)CC)cc1	-8.9	43.4*	5.6	-1.5	-1.6	23.8
Cc1ccc(C(=O)NC(=S)Nc2ccc(Oc3ccc(Cl)cc3)cc2)cc1	1.1	-6.0	7.1	1.7	·	·
Cc1ccc(S(=O)(=O)Nc2ccccc2-c2ccccc2NS(=O)(=O)c2ccc(C)cc2)cc1	-1.8	9.1	-11.3	5.1	·	·
Fc1cccc(Cl)c1CSC1=NCCS1	2.0	-16.6	-12.3	2.1	·	·
CCCCC(=O)NC(=S)NNC(=O)CCc1ccccc1	-7.9	39.1*	24.6	-8.3	15.9	5.4
Cc1ccc(C(c2sc3nc(C)nn3c2O)N2CC(C)OC(C)C2)cc1 (configuration not stated)	-2.2	12.7	12.8	4.2	·	·
Nc1ccc2c(c1)CC(=O)c1ccccc1S2	-8.4	45.4*	-7.6	1.0	i	5.9
O=C1C(=O)N(CNc2cccnc2)c2ccccc21	-10.1	51.2*	9.0	0.3	14.5	5.8
CCC(C)c1ccc(O)c(NC(=S)NC(=O)c2cccnc2)c1 (configuration not stated)	-8.6	47.2*	19.3	-7.0	i	-3.0
COc1ccc(/C=N/NC(=O)c2ccc(COc3ccccc3Cl)o2)cc1	0.0	-0.2	11.9	1.2	·	·
O=C(NNc1ccc(Cl)cc1)c1cccs1	-9.7	49.5*	-9.6	-1.7	-15.5	-6.8
O=C(NNc1ccc(O)cc1)c1ccc(Br)cc1	-9.6	65.6*	24.0	0.9	61.8*	20.2
Cc1ccc(N=C2C(=O)Nc3c(C)cccc32)cc1	-11.0	55.2*	13.7	-3.6	31.6*	8.9
CSc1nc(Nc2ccc(Cl)cc2)c(C#N)c(=O)[nH]1	-0.1	0.3	12.6	7.2	·	·
Cc1ccc(S(=O)(=O)N=Nc2c(O)[nH]c3ccccc23)cc1	-8.0	50.2*	11.6	-3.5	0.7	17.1
CC(=O)Nc1ccc(NC(=O)CCC(=O)OCC(=O)c2ccc(C)c([N+](=O)[O-])c2)cc1	-11.0	56.8*	20.6*	-7.7	36.3*	0.6
O=S(=O)(Nc1ccc(Cl)c(Cl)c1)N1CCOCC1	-3.1	21.4	-13.8	-5.6	·	·
CCC(Sc1nc(C)cc(=O)[nH]1)C(=O)Nc1nc2c(s1)CCCC2 (configuration not stated)	0.2	-1.1	13.2	-5.6	·	·
O=C1c2ccccc2-c2nnc(-c3ccc(F)cc3)cc21	-15.8	80.9*	3.7	-1.4	20.7	2.2
CN(C)CC(=O)c1ccc(-c2ccccc2)cc1	-6.1	33.5*	0.1	-1.0	-41.8	-12.0
COc1ccccc1NCC(=O)c1ccc(C)c(C)c1	-6.0	30.6*	-16.7	-3.5	-12.7	-7.4
Cc1cccc(NC(=S)NNc2ncc(C(F)(F)F)cc2Cl)c1	-8.7	45.0*	48.5	-2.1	32.9*	22.2
